Assay results as given in the supplement of paper PMC10849652.
About 7,900 targets were measured; listed, in parts, are those with a hit and a random draw of the rest. About 0.6% of all pairs of compound and target were hits.

How the values were obtained:
Assay in all cases: log2 fold change, soluble protein after heating vs DMSO (PISA); higher = thermal stabilisation; K562 cells, 10 uM, 30 min; active = over 0.2 and 3.5 SD of the protein, either way, in both replicates (recomputed)
[1] = compound: C1=CC=C(C=C1)[C@H](COC2=CC3=C(C=C2)NC(=O)N3)NC(=O)C4=CC=CN(C4=O)CC5=CC(=C(C=C5)F)F
Summary of the method: (§1)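 K562 cells at 2×10^6 cells/mL were exposed to 10 μM compound for 30 min, then aliquots were heated for 3 min across 48°C-58°C, pooled, and extracted in PBS containing 0.5% NP-40 at 4°C. The supernatant after 21,000xg for 90 min was taken as soluble protein and measured by TMTpro 16plex LC-MS/MS with channel sums equalised. Thermal stability is reported relative to control samples, with values from duplicates. Fold changes are given on a log2 scale.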

[2] = compound: CC1=C(SC2=C1C(=N[C@H](C3=NN=C(N32)C)CC(=O)N)C4=CC=C(C=C4)Cl)C
Summary of the method: as §1

[3] = compound: CC1=C2C(=CC=C1)N=C(N(C2=O)C3=CC=CC=C3C)CN4C=NC5=C(N=CN=C54)N
Summary of the method: as §1

[4] = compound: Cc1sc2c(c1C)C(c1ccc(Cl)cc1)=N[C@@H](CC(=O)OC(C)(C)C)c1nnc(C)n1-2
Summary of the method: as §1

[5] = compound: c1ccc([C@@H]2C[C@H]2NC2CCNCC2)cc1
Summary of the method: as §1

Measured: log2 fold change

RPS19 (UniProt P39019)
inactive: [1] 0.108 | [2] -0.158 | [3] -0.197 | [4] 0.107 | [5] -0.002

RB1 (UniProt P06400)
Chain of UniProt P06400 (P06400 whole entry, looked up): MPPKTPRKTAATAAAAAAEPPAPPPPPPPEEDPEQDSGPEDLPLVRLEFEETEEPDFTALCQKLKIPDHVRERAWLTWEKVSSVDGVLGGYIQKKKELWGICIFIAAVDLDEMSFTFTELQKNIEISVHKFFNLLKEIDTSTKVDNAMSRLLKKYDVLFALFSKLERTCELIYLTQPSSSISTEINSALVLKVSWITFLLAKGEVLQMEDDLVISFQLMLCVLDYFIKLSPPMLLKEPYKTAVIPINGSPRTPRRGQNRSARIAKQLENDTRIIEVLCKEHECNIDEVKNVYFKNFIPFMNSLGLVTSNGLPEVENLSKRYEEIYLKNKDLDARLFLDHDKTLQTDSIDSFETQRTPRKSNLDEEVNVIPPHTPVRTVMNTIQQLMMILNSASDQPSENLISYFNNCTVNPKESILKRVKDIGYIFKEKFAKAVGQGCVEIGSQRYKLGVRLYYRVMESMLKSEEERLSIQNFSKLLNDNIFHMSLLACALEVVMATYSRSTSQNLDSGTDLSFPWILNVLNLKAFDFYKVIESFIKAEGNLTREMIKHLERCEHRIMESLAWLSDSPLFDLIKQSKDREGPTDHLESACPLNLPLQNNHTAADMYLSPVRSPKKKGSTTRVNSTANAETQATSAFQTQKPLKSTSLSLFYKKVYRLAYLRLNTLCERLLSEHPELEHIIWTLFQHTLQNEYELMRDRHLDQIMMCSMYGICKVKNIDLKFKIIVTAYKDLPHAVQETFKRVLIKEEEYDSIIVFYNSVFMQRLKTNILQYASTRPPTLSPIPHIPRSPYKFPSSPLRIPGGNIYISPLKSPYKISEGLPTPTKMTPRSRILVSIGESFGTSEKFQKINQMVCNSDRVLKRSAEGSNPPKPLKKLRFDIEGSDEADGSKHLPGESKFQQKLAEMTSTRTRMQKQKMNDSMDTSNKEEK
inactive: [1] -0.038 | [2] 0.064 | [3] 0.048 | [4] 0.011 | [5] 0

REEP4 (UniProt Q9H6H4)
Chain of UniProt Q9H6H4 (Q9H6H4 whole entry, looked up): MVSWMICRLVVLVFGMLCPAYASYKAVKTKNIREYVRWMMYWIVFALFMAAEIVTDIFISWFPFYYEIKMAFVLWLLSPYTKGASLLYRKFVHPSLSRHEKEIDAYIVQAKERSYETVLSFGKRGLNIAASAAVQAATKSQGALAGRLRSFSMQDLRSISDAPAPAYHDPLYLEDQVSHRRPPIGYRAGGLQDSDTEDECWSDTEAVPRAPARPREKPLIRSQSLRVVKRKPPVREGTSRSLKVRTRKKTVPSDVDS
inactive: [1] -0.004 | [2] -0.034 | [3] -0.023 | [4] 0.081 | [5] 0.003

SAFB2 (UniProt Q14151)
inactive: [1] 0.051 | [2] -0.087 | [3] -0.103 | [4] 0.045 | [5] 0

SLC1A5 (UniProt Q15758)
Chain of UniProt Q15758 (Q15758 whole entry, looked up): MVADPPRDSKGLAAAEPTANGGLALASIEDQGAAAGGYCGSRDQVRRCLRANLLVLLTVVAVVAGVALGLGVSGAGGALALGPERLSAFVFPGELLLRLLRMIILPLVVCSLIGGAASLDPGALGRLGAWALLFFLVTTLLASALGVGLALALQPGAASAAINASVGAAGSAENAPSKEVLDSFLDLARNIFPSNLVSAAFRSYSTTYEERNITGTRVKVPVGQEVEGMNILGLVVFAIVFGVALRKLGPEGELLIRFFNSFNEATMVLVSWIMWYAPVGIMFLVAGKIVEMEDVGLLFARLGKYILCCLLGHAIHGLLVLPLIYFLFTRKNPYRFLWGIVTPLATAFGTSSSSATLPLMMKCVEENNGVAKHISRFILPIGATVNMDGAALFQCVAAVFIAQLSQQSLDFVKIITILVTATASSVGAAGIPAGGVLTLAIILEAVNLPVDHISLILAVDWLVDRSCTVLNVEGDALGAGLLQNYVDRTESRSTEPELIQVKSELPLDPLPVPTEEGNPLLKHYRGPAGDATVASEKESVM
inactive: [1] -0.003 | [2] 0.035 | [3] -0.026 | [4] 0.013 | [5] 0.022

RNF167 (UniProt Q9H6Y7)
inactive: [1] -0.025 | [2] -0.011 | [3] 0.002 | [4] -0.017 | [5] 0.001

SETD3 (UniProt Q86TU7)
Chain of UniProt Q86TU7 (Q86TU7 whole entry, looked up): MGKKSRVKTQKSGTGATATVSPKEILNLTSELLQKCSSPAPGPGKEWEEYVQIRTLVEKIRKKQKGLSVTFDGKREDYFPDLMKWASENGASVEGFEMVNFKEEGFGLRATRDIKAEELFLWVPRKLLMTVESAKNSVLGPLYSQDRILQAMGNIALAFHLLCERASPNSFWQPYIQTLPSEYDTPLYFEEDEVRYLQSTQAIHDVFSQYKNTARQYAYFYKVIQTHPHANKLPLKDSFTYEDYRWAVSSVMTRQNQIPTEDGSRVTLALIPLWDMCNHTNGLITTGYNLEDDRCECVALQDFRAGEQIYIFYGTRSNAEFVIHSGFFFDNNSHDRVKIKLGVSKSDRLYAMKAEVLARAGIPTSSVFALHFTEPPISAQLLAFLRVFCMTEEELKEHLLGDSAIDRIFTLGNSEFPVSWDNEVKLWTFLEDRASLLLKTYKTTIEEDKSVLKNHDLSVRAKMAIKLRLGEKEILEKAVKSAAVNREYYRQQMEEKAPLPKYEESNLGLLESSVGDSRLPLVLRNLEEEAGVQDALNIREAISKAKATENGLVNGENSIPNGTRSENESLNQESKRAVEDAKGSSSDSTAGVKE
inactive: [1] -0.017 | [2] 0.018 | [3] 0.061 | [4] 0.021 | [5] -0.005

RPS25 (UniProt P62851)
inactive: [1] 0.046 | [2] -0.166 | [3] -0.139 | [4] 0.09 | [5] 0.002

RETSAT (UniProt Q6NUM9)
inactive: [1] 0.028 | [2] 0.114 | [3] 0.119 | [4] -0.15 | [5] 0.042

SERINC3 (UniProt Q13530)
inactive: [1] -0.062 | [2] 0.045 | [3] 0.071 | [4] -0.062 | [5] 0.133

RPAIN isoform 8 (UniProt Q86UA6)
Chain of UniProt Q86UA6 (Q86UA6 whole entry, looked up): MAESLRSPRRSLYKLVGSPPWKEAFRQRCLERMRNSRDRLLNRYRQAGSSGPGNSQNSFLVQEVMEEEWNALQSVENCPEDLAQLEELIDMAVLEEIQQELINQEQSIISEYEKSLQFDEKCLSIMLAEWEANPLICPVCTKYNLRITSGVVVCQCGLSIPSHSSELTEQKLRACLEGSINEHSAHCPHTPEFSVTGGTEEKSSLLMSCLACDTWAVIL
inactive: [1] 0.026 | [2] 0.057 | [3] 0.046 | [4] -0.038 | [5] 0.006

RRS1 (UniProt Q15050)
inactive: [1] 0.168 | [2] -0.368 | [3] -0.187 | [4] 0.246 | [5] -0.006

RAB9A (UniProt P51151)
inactive: [1] 0.024 | [2] 0.088 | [3] 0.065 | [4] -0.04 | [5] 0.001

RPS16 (UniProt P62249)
inactive: [1] 0.049 | [2] -0.149 | [3] -0.192 | [4] 0.043 | [5] -0.003

SCAF8 isoform 2 (UniProt Q9UPN6)
inactive: [1] -0.072 | [2] 0.099 | [3] 0.254 | [4] -0.016 | [5] 0.012

SH3PXD2B (UniProt A1X283)
inactive: [1] 0.07 | [2] 0.029 | [3] 0.001 | [4] -0.038 | [5] -0.046

RPS6KA1 isoform 2 (UniProt Q15418)
Chain of UniProt Q15418 (Q15418 whole entry, looked up): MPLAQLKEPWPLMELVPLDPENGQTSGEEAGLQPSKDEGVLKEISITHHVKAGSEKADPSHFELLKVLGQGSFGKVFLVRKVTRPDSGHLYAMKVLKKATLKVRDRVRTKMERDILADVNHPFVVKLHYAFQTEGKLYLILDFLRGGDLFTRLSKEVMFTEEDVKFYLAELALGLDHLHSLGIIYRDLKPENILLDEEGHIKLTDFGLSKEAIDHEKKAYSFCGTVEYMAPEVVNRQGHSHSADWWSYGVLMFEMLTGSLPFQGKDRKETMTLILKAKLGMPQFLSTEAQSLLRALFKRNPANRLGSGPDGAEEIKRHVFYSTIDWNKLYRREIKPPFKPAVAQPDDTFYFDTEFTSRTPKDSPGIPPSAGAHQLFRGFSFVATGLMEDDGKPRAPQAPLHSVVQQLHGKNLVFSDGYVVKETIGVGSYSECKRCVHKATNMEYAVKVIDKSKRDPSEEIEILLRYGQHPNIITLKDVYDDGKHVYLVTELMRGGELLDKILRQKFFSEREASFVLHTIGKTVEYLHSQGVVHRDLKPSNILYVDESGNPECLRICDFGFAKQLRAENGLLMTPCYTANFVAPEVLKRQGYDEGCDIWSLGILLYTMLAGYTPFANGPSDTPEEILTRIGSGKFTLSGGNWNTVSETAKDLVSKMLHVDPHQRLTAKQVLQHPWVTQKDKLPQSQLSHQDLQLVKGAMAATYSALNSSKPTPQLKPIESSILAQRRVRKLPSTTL
inactive: [1] -0.059 | [2] 0.048 | [3] 0.051 | [4] -0.009 | [5] -0.018

SIDT2 isoform 2 (UniProt Q8NBJ9)
inactive: [1] -0.005 | [2] -0.005 | [3] 0.018 | [4] -0.115 | [5] 0.088

RPS6KA3 (UniProt P51812)
Chain of UniProt P51812 (P51812 whole entry, looked up): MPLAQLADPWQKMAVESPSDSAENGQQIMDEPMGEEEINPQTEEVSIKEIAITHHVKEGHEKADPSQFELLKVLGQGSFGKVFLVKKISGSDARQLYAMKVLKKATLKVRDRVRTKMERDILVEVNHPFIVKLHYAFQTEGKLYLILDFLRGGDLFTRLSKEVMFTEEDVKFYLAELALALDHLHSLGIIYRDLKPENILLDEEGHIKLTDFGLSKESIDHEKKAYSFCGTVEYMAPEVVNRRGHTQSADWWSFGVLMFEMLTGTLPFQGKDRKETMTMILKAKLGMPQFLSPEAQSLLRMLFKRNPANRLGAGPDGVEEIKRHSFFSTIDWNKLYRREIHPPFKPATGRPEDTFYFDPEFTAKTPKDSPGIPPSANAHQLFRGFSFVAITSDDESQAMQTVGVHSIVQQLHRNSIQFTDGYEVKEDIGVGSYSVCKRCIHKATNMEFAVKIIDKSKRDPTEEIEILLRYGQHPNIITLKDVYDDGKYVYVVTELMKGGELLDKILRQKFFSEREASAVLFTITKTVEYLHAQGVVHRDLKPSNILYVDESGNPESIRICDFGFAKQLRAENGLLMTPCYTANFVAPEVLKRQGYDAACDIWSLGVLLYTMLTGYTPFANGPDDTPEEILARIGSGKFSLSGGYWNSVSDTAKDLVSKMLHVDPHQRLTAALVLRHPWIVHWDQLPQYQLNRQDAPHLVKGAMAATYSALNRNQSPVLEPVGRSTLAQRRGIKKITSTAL
inactive: [1] -0.044 | [2] 0.05 | [3] 0.036 | [4] -0.034 | [5] -0.006

SCD (UniProt O00767)
inactive: [1] 0.011 | [2] -0.019 | [3] 0.012 | [4] 0.054 | [5] 0.027

RARS (UniProt P54136)
Chain of UniProt P54136 (P54136 whole entry, looked up): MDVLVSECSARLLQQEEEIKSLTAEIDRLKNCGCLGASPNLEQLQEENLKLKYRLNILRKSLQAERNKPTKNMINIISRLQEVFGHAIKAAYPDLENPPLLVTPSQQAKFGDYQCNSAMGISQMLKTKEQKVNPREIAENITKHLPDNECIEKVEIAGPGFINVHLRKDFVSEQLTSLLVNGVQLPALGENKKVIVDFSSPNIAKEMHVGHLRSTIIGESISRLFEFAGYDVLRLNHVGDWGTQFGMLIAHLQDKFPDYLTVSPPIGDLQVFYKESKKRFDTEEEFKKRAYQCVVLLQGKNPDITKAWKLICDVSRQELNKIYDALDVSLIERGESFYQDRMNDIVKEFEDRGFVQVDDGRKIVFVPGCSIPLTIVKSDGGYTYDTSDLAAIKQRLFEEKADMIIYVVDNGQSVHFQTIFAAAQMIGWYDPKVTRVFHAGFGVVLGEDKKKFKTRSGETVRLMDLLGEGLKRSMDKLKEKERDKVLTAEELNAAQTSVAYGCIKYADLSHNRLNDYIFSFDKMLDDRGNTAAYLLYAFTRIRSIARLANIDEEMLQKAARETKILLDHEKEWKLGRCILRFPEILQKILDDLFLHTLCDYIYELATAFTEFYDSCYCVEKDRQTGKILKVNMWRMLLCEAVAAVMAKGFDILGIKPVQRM
inactive: [1] -0.057 | [2] -0.081 | [3] -0.02 | [4] 0.169 | [5] 0.024

RPS20 isoform 2 (UniProt P60866)
inactive: [1] -0.002 | [2] -0.114 | [3] -0.051 | [4] 0.059 | [5] 0

RPS14 (UniProt P62263)
inactive: [1] 0.041 | [2] -0.162 | [3] -0.238 | [4] 0.078 | [5] -0.036

RNASEH2A (UniProt O75792)
Chain of UniProt O75792 (O75792 whole entry, looked up): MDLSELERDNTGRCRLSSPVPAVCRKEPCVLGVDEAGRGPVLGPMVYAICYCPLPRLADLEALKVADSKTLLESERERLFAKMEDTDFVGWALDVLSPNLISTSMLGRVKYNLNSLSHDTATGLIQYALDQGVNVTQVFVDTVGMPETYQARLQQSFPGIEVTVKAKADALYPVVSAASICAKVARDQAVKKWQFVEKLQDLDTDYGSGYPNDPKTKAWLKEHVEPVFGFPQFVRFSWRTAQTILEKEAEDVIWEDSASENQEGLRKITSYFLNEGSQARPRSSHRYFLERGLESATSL
inactive: [1] -0.008 | [2] 0.065 | [3] 0.183 | [4] -0.025 | [5] -0.01
